Experimental data as given in PubChem BioAssay.
Calls of active or inactive are those of the source.

system: not listed separately; assay: CREB reporter modulators under forskolin, primary screen, cell-based, PC12, CRE-LacZ reporter, forskolin-stimulated (AID 1146); details: luminescence, 4.5 h, higher = more signal, called active from +8 up or from −8 down;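 also: PC12 cells with 6xCRE LacZ reporter stimulated by forskolin 10 µM; beta-galactosidase reporter signal reflecting CREB driven transcription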

Row | SMILES | z-score
1 | CCCC[C@@H]1C[C@H]1[C@@H](NC(=O)c1ccccc1)c1ccc(C(=O)OC)cc1 | 0.0003 (inactive)
2 | [N-]=[N+]=Nc1ccccc1[C@@H]1OC(c2ccc(OCCCO)cc2)=N[C@]1(CCS(=O)(=O)c1ccccc1)C(N)=O | -1.09 (inactive)
3 | COc1cc2c(cc1O)C(C1CC1)N(Cc1sc3ccccc3c1Cl)CC2 (stereo not given) | 1.82 (inactive)
4 | CO[C@H]1O[C@H](CO)[C@@H](OC(=O)Nc2ccccc2)[C@H](OC(=O)Nc2ccccc2)[C@@H]1OC(=O)Nc1ccccc1 | -0.825 (inactive)
5 | COc1cccc(-c2cccc(=O)o2)c1 | -0.977 (inactive)
6 | C=CCN1C(=O)[C@@]2(CC=C)N=C(c3ccc(OCCCO)cc3)O[C@H]2c2ccccc21 | -2.04 (inactive)
7 | COCCOC(=O)N1C(=O)[C@@]2(c3cc(C#CCC(C(=O)OC)C(=O)OC)ccc31)[C@H](C(=O)Nc1nc3ccccc3s1)[C@H]1C(=O)O[C@H](c3ccccc3)[C@H](c3ccccc3)N1[C@@H]2c1ccccc1OCCO | 0.401 (inactive)
8 | O=C1N[C@@H](Cc2ccccc2)C(=O)N2[C@@H]1C[C@@H](C(=O)O)[C@H]2c1cccc(OCCO)c1 | 0.321 (inactive)
9 | C=CCOC(=O)[C@H]1[C@@H]2C(=O)O[C@@H](c3ccccc3)[C@@H](c3ccccc3)N2[C@@H](c2ccc(OCCOC(=O)[C@H]3C[C@H]4C(=O)N[C@@H](CCCCNC(C)=O)C(=O)N4[C@H]3c3ccc(O)cc3)cc2)[C@]12C(=O)Nc1ccc(I)cc12 | 6.74 (inactive)

biological target: Streptavidin (Streptomyces avidinii) (UniProt P22629); assay: streptavidin binders on small-molecule microarray, primary screen, artefact control for SMM compound annotation, biophysical, 635/667 nm fluorescence (AID 1147); details: streptavidin binding, higher = more signal;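 also: signal reflects streptavidin binding to arrayed compounds as a control protein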
Sequence (P22629 whole entry, looked up): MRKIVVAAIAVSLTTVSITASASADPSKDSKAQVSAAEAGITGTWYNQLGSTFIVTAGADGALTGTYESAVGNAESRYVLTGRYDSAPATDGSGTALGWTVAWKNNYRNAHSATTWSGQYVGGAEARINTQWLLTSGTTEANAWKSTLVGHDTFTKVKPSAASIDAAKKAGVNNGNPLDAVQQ

Row | SMILES | composite z-score
10 | COCCOC(=O)N1C(=O)[C@@]2(c3cc(C#Cc4ccc(OC)cc4)ccc31)[C@H](c1ccc(OCCO)cc1)N1[C@H](c3ccccc3)[C@H](c3ccccc3)OC(=O)[C@H]1[C@@H]2C(=O)N1CCN(c2ncccn2)CC1 | 0.165
11 | C[N+](C)(C)CCCCCCNC(=O)[C@@H]1C[C@@H]2C(=O)N[C@@H](Cc3ccccc3)C(=O)N2[C@@H]1c1cccc(OCCO)c1 | 0.0123
12 | CCOC(=O)C1=C[C@@H](C(C)(C)C)N(S(=O)(=O)c2ccc(C)cc2)[C@H]1c1ccc(F)cc1 | 1.1
13 | COC(=O)c1c(CC[C@@H](CO)NC(=O)NCCn2cc(C3(O)CCCC3)nn2)oc(C(C)=O)c1C(=O)OC | 0.102
14 | NC(=O)N1C(=O)C2C(C1=O)C1C=C(c3ccc(CO)cc3)C2C(c2cccs2)N1Cc1cccc(OC(F)(F)F)c1 (stereo not given) | 0.514
15 | NC(=O)[C@@H]1[C@H]2C(=O)O[C@H](c3ccccc3)[C@H](c3ccccc3)N2[C@H](c2ccc(O)cc2)[C@@]12C(=O)Nc1ccccc12 | -0.99
16 | CC(C)N1C(=O)C[C@@](C(=O)NCC(F)(F)F)(c2ccc([N+](=O)[O-])cc2)[C@H]1c1ccc(CO)cc1 | 0.14
17 | COCCCNC(=O)[C@@]1(C)c2ccccc2C(=O)N(C(C)C)[C@H]1c1ccc(CO)cc1 | 0.889
18 | C=C(/C(=C/C[C@H](OC(C)=O)c1ccccc1OCCO)c1cnc2ccccc2c1)C(C)C | 0.533
19 | C=CCNC(=O)[C@@H]1[C@H]2C(=O)O[C@H](c3ccccc3)[C@H](c3ccccc3)N2[C@H](c2ccc(O)cc2)[C@@]12C(=O)N(C(=O)OCCOC)c1ccc(C#CCNC(N)=O)cc12 | 0.61
20 | O=C(OCc1ccccc1)C1=CCC2c3[nH]c4ccccc4c3C(=O)C1N2S(=O)(=O)c1ccccc1[N+](=O)[O-] (stereo not given) | 0.745
21 | CC(C)=CCN[C@H](CO)c1ccccc1 | 0.0079
22 | O=C(c1ccccc1)N1Cc2ccccc2C[C@@]2(COC(c3ccc(OCCCO)cc3)=N2)C1=O | 0.298
23 | COC(=O)[C@H](Cc1ccccc1)N1CC2=C[C@@H](C3CC3)n3c(=O)n(C)c(=O)n3[C@H]2[C@@H]1[C@@H](O)Cc1ccccc1 | 0.462
24 | COc1ccc(C#Cc2ccc3c(c2)[C@]2(C(=O)N3)[C@H](C(=O)NC[C@H](O)c3ccccc3)[C@H]3C(=O)O[C@H](c4ccccc4)[C@H](c4ccccc4)N3[C@@H]2c2ccc(O)cc2)cc1 | 0.539
25 | CC(C)C(=C=CC[C@@H](O)c1ccc(OCCO)cc1)C[C@@H](O)COCc1ccccc1 | -0.0104
26 | CCCCCN1CC=CC23O[C@@H]4C=CCCOC(=O)C4[C@H]2C(=O)N(CCCCCO)[C@@H]3C1=O (stereo not given in full) | -0.729
27 | CN1C=C(C(=O)OCCS(C)(=O)=O)C(C(=O)OCCS(C)(=O)=O)=CC(c2ccc(CO)cc2)=CC1C1CC1 (stereo not given) | -0.0005

Row | SMILES | composite z-score
28 | COc1cc(C(O)C2C=CC3C(=O)NC(=O)C3N2Nc2ccccn2)cc(OC)c1OC (stereo not given) | 0.0266
29 | CN(C)CCCC[C@@H]1NC(=O)[C@H]2C[C@@H](C(=O)NCCCCCCN)[C@@H](c3ccc(O)cc3)N2C1=O | 1.28
30 | Cc1ccc(S[C@]2(C(=O)NCCCN(C)C)CC(=O)N(Cc3cc(C(F)(F)F)cc(C(F)(F)F)c3)[C@@H]2c2ccc(CO)cc2)cc1 | -0.529
31 | CC1(C)[C@@H]2CC(C(O)C3C=CC4C(=O)N(c5ccccc5)C(=O)C4N3Nc3ccc([N+](=O)[O-])cc3)=C[C@H]1C2 (stereo not given in full) | 1.18
32 | O=C1c2ccccc2[C@](Cc2ccccc2I)(C(=O)NCC(F)(F)F)[C@H](c2ccc(CO)cc2)N1Cc1ccccc1Cl | 0.742
33 | C=C(COC)C(=O)CC[C@@H](OC(C)=O)c1ccc(CO)o1 | -0.374
34 | COc1ccccc1CN1C(=O)c2ccccc2[C@@H](C(=O)NC2CC2)[C@@H]1c1ccc(CO)cc1 | 0.53
35 | COc1ccc(CCNC(=O)[C@@]2(Sc3ccc(C)cc3)CC(=O)N(C(C)C)[C@@H]2c2ccc(CO)cc2I)cc1 | -0.738
36 | CCC[C@@H]1C[C@@]1(CCC)[C@@H](NS(=O)(=O)c1cccc2cccnc12)c1ccc(Cl)cc1 | 0.633
37 | CCCC[C@@H]1C[C@H]1[C@@H](NC(=O)c1ccccc1)c1ccc(C(=O)OC)cc1 | -0.279
38 | [N-]=[N+]=Nc1ccccc1[C@@H]1OC(c2ccc(OCCCO)cc2)=N[C@]1(CCS(=O)(=O)c1ccccc1)C(N)=O | 2.03
39 | COc1cc2c(cc1O)C(C1CC1)N(Cc1sc3ccccc3c1Cl)CC2 (stereo not given) | 0.583
40 | CO[C@H]1O[C@H](CO)[C@@H](OC(=O)Nc2ccccc2)[C@H](OC(=O)Nc2ccccc2)[C@@H]1OC(=O)Nc1ccccc1 | 0.467
41 | COc1cccc(-c2cccc(=O)o2)c1 | 0.438
42 | C=CCN1C(=O)[C@@]2(CC=C)N=C(c3ccc(OCCCO)cc3)O[C@H]2c2ccccc21 | 0.26
43 | COCCOC(=O)N1C(=O)[C@@]2(c3cc(C#CCC(C(=O)OC)C(=O)OC)ccc31)[C@H](C(=O)Nc1nc3ccccc3s1)[C@H]1C(=O)O[C@H](c3ccccc3)[C@H](c3ccccc3)N1[C@@H]2c1ccccc1OCCO | 0.487
44 | O=C1N[C@@H](Cc2ccccc2)C(=O)N2[C@@H]1C[C@@H](C(=O)O)[C@H]2c1cccc(OCCO)c1 | 0.0555
45 | C=CCOC(=O)[C@H]1[C@@H]2C(=O)O[C@@H](c3ccccc3)[C@@H](c3ccccc3)N2[C@@H](c2ccc(OCCOC(=O)[C@H]3C[C@H]4C(=O)N[C@@H](CCCCNC(C)=O)C(=O)N4[C@H]3c3ccc(O)cc3)cc2)[C@]12C(=O)Nc1ccc(I)cc12 | 0.142
